Of roughly 7,900 targets only a part is listed; those with a hit were picked by preference. About 0.6% of all pairs of compound and target were hits.
Tests used:
Experiment in all cases: log2 fold change, soluble protein after heating vs DMSO (PISA); higher = thermal stabilisation; K562 cells, 10 uM, 30 min; active = over 0.2 and 3.5 SD of the protein, either way, in both replicates (recomputed)
[1] = compound: CC[C@@H]1C(=O)N(C)c2cnc(Nc3ccc(C(=O)NC4CCN(C)CC4)cc3OC)nc2N1C1CCCC1
Outline: (§1)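 Quantification of soluble protein used TMTpro 16plex LC-MS/MS, with channel sums equalised. Samples were the supernatant after 21,000xg for 90 min of pooled aliquots from K562 cells (2×10^6 cells/mL) treated with 10 μM compound for 30 min, heated for 3 min over 48°C-58°C, and extracted in PBS with 0.5% NP-40 at 4°C. Values, from duplicates, describe thermal stability against control samples on a log2 fold-change scale.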

[2] = compound: CC[C@@H]1C(=O)N(C)c2cnc(Nc3ccc(C(=O)N[C@H]4CC[C@H](N5CCN(CC6CC6)CC5)CC4)cc3OC)nc2N1C(C)C [volasertib]
Outline: as §1

[3] = compound: CC[C@H](C)N1C=C(C2=C(C=C(C=C21)C3=CN=C(C=C3)N4CCNCC4)C(=O)NCC5=C(C=C(NC5=O)C)C)C
Outline: as §1

[4] = compound: CC[C@H](C)[C@@H](C(=O)N[C@@H]([C@@H](C)O)C(=O)N[C@@H](CC(C)C)C(=O)[C@]1(CO1)C)NC(=O)[C@H]([C@@H](C)CC)N(C)C(=O)C [epoxomicin]
Outline: as §1

[5] = compound: CCn1c(C(=O)N(C2CC2)C2CC2)cc2c3c(ncn3C)c(Nc3cc(C)n(C)n3)nc21
Outline: as §1

[6] = compound: CCn1cc(-c2ccnc3[nH]c(-c4cccc(CN(C)C)c4)cc23)c(-c2ccc(NC(=O)N(C)C)cc2)n1
Outline: as §1

[7] = compound: CN(C)CC(=O)Nc1ccc2[nH]c(=O)c3ccccc3c2c1
Outline: as §1

[8] = compound: CN(CCOC1=CC=C(C=C1)C[C@H]2C(=O)NC(=O)S2)C3=CC=CC=N3 (racemic) [rosiglitazone]
Outline: as §1

[9] = compound: CN1C2=C(C3=C1C(=O)N(N=C3)CC4=CC(=CC=C4)N)SC(=C2)S(=O)C
Outline: as §1

[10] = compound: CN1CCC(CNc2ccc3ncc(-c4cccc(OC(F)(F)F)c4)n3n2)CC1
Outline: as §1

Measured: log2 fold change

SNX6 (UniProt Q9UNH7)
active: [10] -0.77
inactive: [1] -0.142 | [2] -0.047 | [3] 0.117 | [4] 0.015 | [5] -0.141 | [6] -0.131 | [7] 0.005 | [8] 0.08 | [9] 0.016

TIMM10 (UniProt P62072)
inactive: [1] 0.029 | [2] 0.052 | [3] -0.023 | [4] 0.032 | [5] 0.059 | [6] 0.006 | [7] -0.046 | [8] -0.007 | [9] -0.074 | [10] 0.14

THYN1 (UniProt Q9P016)
UniProt Q9P016, sequence (Q9P016 whole entry, looked up): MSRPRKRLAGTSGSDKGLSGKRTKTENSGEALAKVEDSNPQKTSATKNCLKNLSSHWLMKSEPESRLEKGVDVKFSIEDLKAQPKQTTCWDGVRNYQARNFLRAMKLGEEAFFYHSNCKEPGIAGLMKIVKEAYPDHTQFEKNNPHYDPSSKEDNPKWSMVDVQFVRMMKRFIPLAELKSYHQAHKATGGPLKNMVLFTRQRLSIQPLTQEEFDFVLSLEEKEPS
inactive: [1] 0.059 | [2] 0.09 | [3] 0.048 | [4] 0.016 | [5] 0.072 | [6] -0.04 | [7] -0.004 | [8] 0.001 | [9] -0.09 | [10] 0.09

TMBIM1 (UniProt Q969X1)
inactive: [1] 0.086 | [2] 0.002 | [3] -0.014 | [4] -0.033 | [5] 0.034 | [6] 0.044 | [7] 0.029 | [8] -0.013 | [9] -0.035 | [10] -0.03

SP1 (UniProt P08047)
UniProt P08047, sequence (P08047 whole entry, looked up): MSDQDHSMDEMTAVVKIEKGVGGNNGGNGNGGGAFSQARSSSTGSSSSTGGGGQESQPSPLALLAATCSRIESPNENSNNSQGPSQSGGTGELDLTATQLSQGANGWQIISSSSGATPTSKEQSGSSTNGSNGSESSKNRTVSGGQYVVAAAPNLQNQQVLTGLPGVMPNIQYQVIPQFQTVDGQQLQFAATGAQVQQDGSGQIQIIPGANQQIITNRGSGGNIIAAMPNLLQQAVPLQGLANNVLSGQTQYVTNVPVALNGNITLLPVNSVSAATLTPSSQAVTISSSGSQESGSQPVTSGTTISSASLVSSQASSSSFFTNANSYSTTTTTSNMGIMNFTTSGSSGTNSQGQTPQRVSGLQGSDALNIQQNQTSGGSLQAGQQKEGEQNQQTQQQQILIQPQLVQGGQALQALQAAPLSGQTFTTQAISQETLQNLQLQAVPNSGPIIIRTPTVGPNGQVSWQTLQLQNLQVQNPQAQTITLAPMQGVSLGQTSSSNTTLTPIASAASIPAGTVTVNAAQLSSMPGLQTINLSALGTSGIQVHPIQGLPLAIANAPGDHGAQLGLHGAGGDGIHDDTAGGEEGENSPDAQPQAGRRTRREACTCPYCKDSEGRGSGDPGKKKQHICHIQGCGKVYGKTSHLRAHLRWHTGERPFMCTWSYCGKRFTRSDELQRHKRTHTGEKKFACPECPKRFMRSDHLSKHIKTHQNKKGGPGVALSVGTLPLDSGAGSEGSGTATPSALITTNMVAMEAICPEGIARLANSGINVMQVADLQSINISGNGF
inactive: [1] 0.047 | [2] 0.102 | [3] 0 | [4] -0.032 | [5] 0.007 | [6] -0.003 | [7] -0.042 | [8] -0.005 | [9] 0.006 | [10] -0.063

SUCLG1 (UniProt P53597)
inactive: [1] 0.008 | [2] -0.044 | [3] 0.063 | [4] 0.031 | [5] -0.013 | [6] -0.012 | [7] -0.027 | [8] 0.037 | [9] -0.041 | [10] -0.097

TGFBRAP1 (UniProt Q8WUH2)
inactive: [1] -0.098 | [2] -0.253 | [3] 0.128 | [4] 0.048 | [5] -0.038 | [6] -0.059 | [7] 0.11 | [8] 0.097 | [9] 0.195 | [10] 0.011

ST6GAL1 (UniProt P15907)
active: [1] -0.221
inactive: [2] -0.257 | [3] 0.003 | [4] -0.066 | [5] 0.019 | [6] 0.01 | [7] 0.041 | [8] 0.058 | [9] -0.057 | [10] -0.149

SRP68 (UniProt Q9UHB9)
active: [2] -0.487
inactive: [1] -0.077 | [3] 0.079 | [4] 0.094 | [5] -0.093 | [6] -0.024 | [7] 0.019 | [8] 0.048 | [9] 0.133 | [10] -0.18

TCERG1 (UniProt O14776)
UniProt O14776, sequence (O14776 whole entry, looked up): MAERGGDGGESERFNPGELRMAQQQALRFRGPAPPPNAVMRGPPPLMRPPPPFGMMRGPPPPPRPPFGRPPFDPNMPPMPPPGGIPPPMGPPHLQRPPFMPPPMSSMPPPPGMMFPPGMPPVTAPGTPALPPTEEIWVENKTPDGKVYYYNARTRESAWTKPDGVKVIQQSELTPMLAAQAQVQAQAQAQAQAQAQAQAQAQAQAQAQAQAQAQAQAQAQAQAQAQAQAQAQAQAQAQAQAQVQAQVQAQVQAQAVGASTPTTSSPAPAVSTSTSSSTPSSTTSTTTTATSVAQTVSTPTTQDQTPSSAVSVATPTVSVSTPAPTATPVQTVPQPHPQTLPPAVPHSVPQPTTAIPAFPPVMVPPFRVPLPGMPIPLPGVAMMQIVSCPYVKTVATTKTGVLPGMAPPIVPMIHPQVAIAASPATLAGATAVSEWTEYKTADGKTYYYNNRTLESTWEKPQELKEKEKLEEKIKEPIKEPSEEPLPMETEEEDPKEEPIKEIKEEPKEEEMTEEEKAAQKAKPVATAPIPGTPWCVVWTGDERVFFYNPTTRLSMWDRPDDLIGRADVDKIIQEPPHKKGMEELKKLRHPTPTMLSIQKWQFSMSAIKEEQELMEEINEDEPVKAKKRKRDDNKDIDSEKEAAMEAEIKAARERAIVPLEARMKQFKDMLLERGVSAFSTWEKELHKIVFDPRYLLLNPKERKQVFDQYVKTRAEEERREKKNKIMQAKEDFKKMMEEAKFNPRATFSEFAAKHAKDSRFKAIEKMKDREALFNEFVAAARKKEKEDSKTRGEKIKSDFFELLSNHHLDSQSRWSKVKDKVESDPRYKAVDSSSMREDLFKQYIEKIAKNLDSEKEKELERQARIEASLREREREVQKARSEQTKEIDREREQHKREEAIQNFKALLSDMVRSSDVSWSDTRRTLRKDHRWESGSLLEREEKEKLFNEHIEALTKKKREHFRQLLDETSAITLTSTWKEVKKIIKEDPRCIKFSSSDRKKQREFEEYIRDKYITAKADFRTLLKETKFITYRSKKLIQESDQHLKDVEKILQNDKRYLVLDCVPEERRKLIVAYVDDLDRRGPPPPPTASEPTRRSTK
inactive: [1] -0.145 | [3] 0.133 | [4] 0.116 | [5] -0.076 | [6] -0.032 | [7] 0.135 | [8] 0.071 | [9] -0.038 | [10] -0.136
active: [2] -0.445

SLC7A6OS (UniProt Q96CW6)
inactive: [1] -0.027 | [2] -0.084 | [3] -0.042 | [4] 0.01 | [5] -0.07 | [6] -0.038 | [7] 0.004 | [8] -0.06 | [9] -0.05 | [10] 0.055

SLC25A39 (UniProt Q9BZJ4)
active: [10] -0.82
inactive: [1] 0.029 | [2] -0.06 | [3] 0.087 | [4] 0.081 | [5] 0.096 | [6] -0.12 | [7] 0.06 | [8] -0.03 | [9] 0.012

SUPT16H (UniProt Q9Y5B9)
inactive: [1] -0.426 | [2] -0.363 | [3] 0.095 | [4] 0.085 | [5] -0.108 | [6] -0.089 | [7] 0.285 | [8] 0.073 | [9] -0.02 | [10] -0.198

SRPRB (UniProt Q9Y5M8)
inactive: [1] -0.141 | [2] -0.048 | [3] 0.031 | [4] 0.1 | [5] -0.046 | [6] -0.134 | [7] 0.042 | [8] 0.002 | [9] -0.05 | [10] 0.051

SLC6A6 (UniProt P31641)
UniProt P31641, sequence (P31641 whole entry, looked up): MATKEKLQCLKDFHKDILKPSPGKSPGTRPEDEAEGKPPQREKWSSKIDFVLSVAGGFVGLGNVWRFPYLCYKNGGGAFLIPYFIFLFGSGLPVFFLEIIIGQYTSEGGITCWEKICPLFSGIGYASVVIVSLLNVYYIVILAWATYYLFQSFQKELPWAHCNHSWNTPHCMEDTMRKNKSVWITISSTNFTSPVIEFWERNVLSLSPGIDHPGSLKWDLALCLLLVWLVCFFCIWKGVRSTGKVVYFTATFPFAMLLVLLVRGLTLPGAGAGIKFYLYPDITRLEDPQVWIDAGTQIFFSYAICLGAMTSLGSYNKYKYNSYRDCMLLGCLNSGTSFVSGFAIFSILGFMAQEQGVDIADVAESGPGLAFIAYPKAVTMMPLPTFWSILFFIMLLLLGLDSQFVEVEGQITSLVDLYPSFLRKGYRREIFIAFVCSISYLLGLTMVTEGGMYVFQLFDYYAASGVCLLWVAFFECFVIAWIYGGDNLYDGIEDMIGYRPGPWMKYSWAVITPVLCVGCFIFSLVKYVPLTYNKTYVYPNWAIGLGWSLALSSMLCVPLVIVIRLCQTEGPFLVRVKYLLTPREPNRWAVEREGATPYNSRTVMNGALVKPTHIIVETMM
inactive: [1] -0.011 | [2] 0.01 | [3] 0 | [4] 0.135 | [5] 0.024 | [6] -0.053 | [7] -0.012 | [8] -0.011 | [9] -0.02 | [10] 0.084

STAT5A (UniProt P42229)
active: [2] -0.633
inactive: [1] -0.225 | [3] 0.121 | [4] 0.072 | [5] -0.072 | [6] 0.041 | [7] 0.074 | [8] 0.056 | [9] -0.005 | [10] -0.109

SSB (UniProt P05455)
inactive: [1] -0.154 | [2] -0.131 | [3] 0.083 | [4] -0.011 | [5] 0.015 | [6] 0.04 | [7] -0.012 | [8] 0.044 | [9] -0.001 | [10] -0.194

SSR4 (UniProt P51571)
inactive: [1] 0.004 | [2] -0.01 | [3] -0.004 | [4] 0.029 | [5] 0.06 | [6] 0.002 | [7] -0.022 | [8] 0.015 | [9] -0.028 | [10] 0.045

TBC1D23 (UniProt Q9NUY8)
UniProt Q9NUY8, sequence (Q9NUY8 whole entry, looked up): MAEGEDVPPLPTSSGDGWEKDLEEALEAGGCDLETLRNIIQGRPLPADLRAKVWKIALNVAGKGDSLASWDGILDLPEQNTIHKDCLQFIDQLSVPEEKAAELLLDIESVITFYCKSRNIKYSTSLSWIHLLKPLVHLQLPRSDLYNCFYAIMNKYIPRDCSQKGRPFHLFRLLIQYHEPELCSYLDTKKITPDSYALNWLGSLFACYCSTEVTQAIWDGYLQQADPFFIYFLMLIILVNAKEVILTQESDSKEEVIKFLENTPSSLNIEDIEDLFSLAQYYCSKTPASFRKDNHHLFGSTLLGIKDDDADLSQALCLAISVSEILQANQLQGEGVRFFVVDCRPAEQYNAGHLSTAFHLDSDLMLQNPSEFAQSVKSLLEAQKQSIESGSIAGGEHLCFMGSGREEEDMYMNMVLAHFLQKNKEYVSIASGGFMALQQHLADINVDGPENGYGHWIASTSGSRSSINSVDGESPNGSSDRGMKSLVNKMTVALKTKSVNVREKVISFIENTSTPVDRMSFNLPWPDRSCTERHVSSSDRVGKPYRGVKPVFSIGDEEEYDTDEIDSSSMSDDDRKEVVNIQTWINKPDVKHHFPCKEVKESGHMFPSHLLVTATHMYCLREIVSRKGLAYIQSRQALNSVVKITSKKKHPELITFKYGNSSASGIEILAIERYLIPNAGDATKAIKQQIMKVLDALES
inactive: [1] -0.228 | [2] -0.261 | [3] 0.008 | [4] 0.049 | [5] -0.05 | [6] -0.069 | [7] 0.025 | [8] 0.042 | [9] 0.043
active: [10] -0.651

SLC9A6 isoform 2 (UniProt Q92581)
inactive: [1] 0.047 | [2] -0.081 | [3] 0.009 | [4] -0.013 | [5] -0.003 | [6] -0.003 | [7] -0.026 | [8] -0.013 | [9] -0.039 | [10] -0.071

TBRG4 (UniProt Q969Z0)
active: [10] -1.19
inactive: [1] -0.361 | [2] -0.583 | [3] -0.003 | [4] 0.12 | [5] -0.034 | [6] 0.009 | [7] 0.111 | [8] 0.073 | [9] 0.047

SLC25A36 (UniProt Q96CQ1)
UniProt Q96CQ1, sequence (Q96CQ1 whole entry, looked up): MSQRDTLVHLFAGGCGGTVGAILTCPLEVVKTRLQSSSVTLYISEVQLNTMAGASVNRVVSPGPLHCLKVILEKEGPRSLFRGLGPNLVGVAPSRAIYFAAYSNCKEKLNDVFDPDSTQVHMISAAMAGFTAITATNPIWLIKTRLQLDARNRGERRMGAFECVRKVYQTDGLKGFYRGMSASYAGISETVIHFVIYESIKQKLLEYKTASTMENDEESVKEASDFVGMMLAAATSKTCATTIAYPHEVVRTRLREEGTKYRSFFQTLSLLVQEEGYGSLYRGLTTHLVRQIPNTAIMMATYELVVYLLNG
inactive: [1] -0.133 | [2] 0.059 | [3] 0.045 | [4] 0.026 | [5] -0.002 | [6] -0.135 | [7] -0.217 | [8] -0.073 | [9] 0.02 | [10] 0.046

SPPL2B (UniProt Q8TCT7)
inactive: [1] 0.039 | [2] 0 | [3] -0.003 | [4] -0.076 | [5] -0.004 | [6] 0.028 | [7] 0.035 | [8] -0.022 | [9] 0.033 | [10] -0.228

TBC1D24 (UniProt Q9ULP9)
inactive: [1] 0.025 | [2] -0.028 | [3] 0.05 | [4] -0.011 | [5] -0.006 | [6] -0.175 | [7] 0.018 | [8] 0.075 | [9] -0.067 | [10] -0.236

TIMM10B (UniProt Q9Y5J6)
inactive: [1] 0.033 | [2] -0.011 | [3] -0.064 | [4] 0.274 | [5] 0.115 | [6] -0.033 | [7] -0.12 | [8] -0.041 | [9] 0.063 | [10] 0.131

TBC1D10B (UniProt Q4KMP7)
inactive: [1] -0.108 | [2] -0.114 | [3] 0.025 | [4] 0.019 | [5] 0.022 | [6] 0.004 | [7] -0.005 | [8] 0.015 | [9] -0.053 | [10] -0.185

TBC1D9B (UniProt Q66K14)
UniProt Q66K14, sequence (Q66K14 whole entry, looked up): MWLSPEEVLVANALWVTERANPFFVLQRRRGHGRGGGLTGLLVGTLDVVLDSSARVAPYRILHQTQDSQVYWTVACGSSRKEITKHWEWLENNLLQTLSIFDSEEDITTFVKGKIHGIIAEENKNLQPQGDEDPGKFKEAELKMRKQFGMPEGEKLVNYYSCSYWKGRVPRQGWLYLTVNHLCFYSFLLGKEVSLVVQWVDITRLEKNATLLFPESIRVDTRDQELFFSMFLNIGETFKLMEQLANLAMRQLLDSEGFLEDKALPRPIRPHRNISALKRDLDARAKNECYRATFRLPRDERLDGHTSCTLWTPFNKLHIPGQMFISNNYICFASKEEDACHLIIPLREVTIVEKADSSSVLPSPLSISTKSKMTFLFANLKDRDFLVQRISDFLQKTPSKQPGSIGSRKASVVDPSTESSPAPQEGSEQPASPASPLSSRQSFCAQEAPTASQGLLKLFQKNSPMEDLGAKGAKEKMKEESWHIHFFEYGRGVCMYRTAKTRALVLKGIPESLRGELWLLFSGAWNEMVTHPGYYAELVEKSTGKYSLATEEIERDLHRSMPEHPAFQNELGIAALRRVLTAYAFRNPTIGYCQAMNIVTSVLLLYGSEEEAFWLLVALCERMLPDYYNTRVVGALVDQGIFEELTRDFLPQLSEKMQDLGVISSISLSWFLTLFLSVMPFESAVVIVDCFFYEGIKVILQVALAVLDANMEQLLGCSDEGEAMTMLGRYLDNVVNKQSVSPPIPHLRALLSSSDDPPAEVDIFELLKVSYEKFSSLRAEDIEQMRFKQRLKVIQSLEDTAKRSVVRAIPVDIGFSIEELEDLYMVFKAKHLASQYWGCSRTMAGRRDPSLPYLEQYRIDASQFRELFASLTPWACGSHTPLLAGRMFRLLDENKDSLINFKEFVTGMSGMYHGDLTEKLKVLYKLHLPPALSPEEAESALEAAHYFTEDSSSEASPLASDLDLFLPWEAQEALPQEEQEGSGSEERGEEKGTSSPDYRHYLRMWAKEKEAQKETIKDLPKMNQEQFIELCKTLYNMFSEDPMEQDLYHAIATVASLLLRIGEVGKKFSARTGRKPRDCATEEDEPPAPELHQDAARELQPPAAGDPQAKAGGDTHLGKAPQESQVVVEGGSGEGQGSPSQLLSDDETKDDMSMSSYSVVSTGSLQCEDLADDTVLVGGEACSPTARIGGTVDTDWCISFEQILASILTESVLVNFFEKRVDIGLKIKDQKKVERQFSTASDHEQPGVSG
active: [1] -0.58 | [2] -0.348 | [10] -0.328
inactive: [3] 0.053 | [4] -0.073 | [5] -0.089 | [6] -0.141 | [7] 0.021 | [8] -0.102 | [9] 0.018

TIMM29 (UniProt Q9BSF4)
inactive: [1] 0.044 | [2] -0.071 | [3] 0.019 | [4] -0.013 | [5] 0.027 | [6] -0.035 | [7] 0 | [8] -0.016 | [9] -0.103 | [10] 0.062

SLIRP (UniProt Q9GZT3)
inactive: [1] 0.05 | [2] 0.343 | [3] -0.093 | [4] 0.302 | [5] 0.015 | [6] 0.02 | [7] 0.08 | [8] 0.058 | [9] 0.092 | [10] 0.06

SPART (UniProt Q8N0X7)
inactive: [1] -0.031 | [3] -0.005 | [4] -0.123 | [5] -0.015 | [6] 0.014 | [7] 0.069 | [8] 0.04 | [9] -0.035 | [10] -0.052
active: [2] -0.224

Source: the supplement of paper PMC10849652
